Records with an inconclusive call do not appear. Active and inactive are the calls of the source.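 The calls were made as follows, unless noted: active = binding below the plate cutoff, the plate median minus 3 SD, with a reading above zero; inconclusive = below the plate cutoff but reading exactly zero; inactive = the rest.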

Experimental findings from PubChem BioAssay are described below.

The nature of test [1]: rapamycin-like changes in RPL19A-GFP expression – cell-based, S. cerevisiae, multiplex flow cytometry, primary screen (AID 1862; in the data active = percent of DMSO control GFP below about 86%;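 also: lower values mimic rapamycin by blocking the RPL19A rise seen in DMSO cells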). To be noted: S. cerevisiae RPL19A-GFP strain, flow cytometry fluorescence, 3 h; at 10 µM; stronger effect = lower value. For orientation: A flow cytometer gives signals particle by particle.
The nature of test [2]: TOR pathway GLN3 branch reporter MEP2-GFP changes – S. cerevisiae, multiplex flow cytometry, primary screen (AID 1867;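 active = GFP response, as percent of the DMSO control, above the screen-wide mean plus 3 SD, about 139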;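 also: median GFP channel fluorescence of barcode-gated MEP2-GFP cells measured by flow cytometry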). To be noted: S. cerevisiae MEP2-GFP strain, 3 h, at 10 µM, stronger effect = higher value, 100% means same as DMSO wells.
Test [3] in a line: TOR pathway RTG branch CIT2 reporter changes – S. cerevisiae, GFP fusion, multiplex flow cytometry, primary screen (AID 1870;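 active = percent response above a set limit, the screen-wide mean plus 3 SD, cut at about 130% in these data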;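 also: barcoded CIT2-GFP strain pooled with four other GFP strains with rapamycin as positive control; median GFP fluorescence per well over plate mean of DMSO wells so 100% = DMSO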). The conditions noted are these: S. cerevisiae CIT2-GFP expression, 3 h, at 10 µM, stronger effect = higher value.
Test [4] in a line: TOR pathway LAP4-GFP level changes – S. cerevisiae, multiplex flow cytometry, primary screen (AID 1873;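 active = GFP signal, as percent of the solvent control, above the screen mean plus 3 SD, about 149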). The conditions noted are these: S. cerevisiae LAP4-GFP expression, 3 h, at 10 µM, stronger effect = higher value.
Test [5] is described as follows: yeast AGP1-GFP level changes, GLN3 branch – cell-based, multiplex flow cytometry, S. cerevisiae, primary screen (AID 1887;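 active = GFP signal above the screen-wide mean plus 3 SD, that is over about 124.5% of the solvent control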;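 also: AGP1-GFP fusion strain of S. cerevisiae within a five-strain barcoded multiplex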). To be noted: 3 h, at 10 µM, stronger effect = higher value.
The nature of test [6]: reduced mouse 2C T cell binding to pMHC/ICAM-1 vesicles – MLPCN validation set, flow cytometry, LFA-1/ICAM-1 modulator project, pilot screen (AID 2523;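 active = response below a set limit, under 55% cells CD8-positive and vesicle-bound, and CD8 cells' 90th-percentile brightness under 279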;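 as to vesicle binding response: mean PE anti-B7-1 fluorescence of CD8+ cells relative to row control; 100% = QL9-loaded vesicles with DMSO vehicle in the same plate row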). To be noted: 2C mouse CD8+ T cells, at 7 µM, stronger effect = lower value; double positive events: measured here: CD8+/vesicle+ event percentage.
Test [7] deals with Integrin beta-1 (Homo sapiens) + Integrin alpha-4 (Homo sapiens) (UniProt P13612+P05556). Put plainly: alpha4beta1 integrin LIBS antibody binding reduction – U937 cells, HUTS-21 mAb, flow cytometry, validation set, VLA-4 allosteric modulator project, pilot screen (AID 2674;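 active = inhibition above 50%, about 3 SD of the validation set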;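 also: antibody binding induced by the VLA-4 ligand LDV present at three times its Kd; 0% = LDV ligand with antibody and no compound and 100% = antibody without LDV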). The conditions noted are these: HUTS-21 LIBS mAb binding, at 6.7 µM, stronger effect = higher value, binding induced by LDV ligand.
Integrin beta-1 (Homo sapiens) + Integrin alpha-4 (Homo sapiens), sequence (P05556 whole entry, looked up): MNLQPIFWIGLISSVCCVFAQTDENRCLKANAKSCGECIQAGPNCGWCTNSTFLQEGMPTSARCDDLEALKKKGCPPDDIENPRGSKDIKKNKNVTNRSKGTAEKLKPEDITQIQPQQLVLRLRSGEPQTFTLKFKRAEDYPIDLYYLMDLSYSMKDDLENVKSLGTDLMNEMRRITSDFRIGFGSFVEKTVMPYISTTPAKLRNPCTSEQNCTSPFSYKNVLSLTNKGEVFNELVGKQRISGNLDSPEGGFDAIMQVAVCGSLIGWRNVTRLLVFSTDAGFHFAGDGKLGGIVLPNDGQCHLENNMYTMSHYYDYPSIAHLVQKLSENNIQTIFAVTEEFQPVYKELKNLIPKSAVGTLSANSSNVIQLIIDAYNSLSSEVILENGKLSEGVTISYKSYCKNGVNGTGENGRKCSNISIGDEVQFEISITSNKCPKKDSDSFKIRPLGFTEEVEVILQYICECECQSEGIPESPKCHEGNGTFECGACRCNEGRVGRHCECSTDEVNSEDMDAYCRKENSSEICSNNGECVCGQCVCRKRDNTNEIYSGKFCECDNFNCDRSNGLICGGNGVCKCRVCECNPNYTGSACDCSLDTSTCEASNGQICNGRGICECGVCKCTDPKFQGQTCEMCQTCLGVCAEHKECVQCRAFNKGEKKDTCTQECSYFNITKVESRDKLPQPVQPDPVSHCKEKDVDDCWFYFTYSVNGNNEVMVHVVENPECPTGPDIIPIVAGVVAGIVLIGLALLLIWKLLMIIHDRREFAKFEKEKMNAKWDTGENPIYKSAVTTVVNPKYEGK
Integrin beta-1 (Homo sapiens) + Integrin alpha-4 (Homo sapiens), sequence (P13612 whole entry, looked up): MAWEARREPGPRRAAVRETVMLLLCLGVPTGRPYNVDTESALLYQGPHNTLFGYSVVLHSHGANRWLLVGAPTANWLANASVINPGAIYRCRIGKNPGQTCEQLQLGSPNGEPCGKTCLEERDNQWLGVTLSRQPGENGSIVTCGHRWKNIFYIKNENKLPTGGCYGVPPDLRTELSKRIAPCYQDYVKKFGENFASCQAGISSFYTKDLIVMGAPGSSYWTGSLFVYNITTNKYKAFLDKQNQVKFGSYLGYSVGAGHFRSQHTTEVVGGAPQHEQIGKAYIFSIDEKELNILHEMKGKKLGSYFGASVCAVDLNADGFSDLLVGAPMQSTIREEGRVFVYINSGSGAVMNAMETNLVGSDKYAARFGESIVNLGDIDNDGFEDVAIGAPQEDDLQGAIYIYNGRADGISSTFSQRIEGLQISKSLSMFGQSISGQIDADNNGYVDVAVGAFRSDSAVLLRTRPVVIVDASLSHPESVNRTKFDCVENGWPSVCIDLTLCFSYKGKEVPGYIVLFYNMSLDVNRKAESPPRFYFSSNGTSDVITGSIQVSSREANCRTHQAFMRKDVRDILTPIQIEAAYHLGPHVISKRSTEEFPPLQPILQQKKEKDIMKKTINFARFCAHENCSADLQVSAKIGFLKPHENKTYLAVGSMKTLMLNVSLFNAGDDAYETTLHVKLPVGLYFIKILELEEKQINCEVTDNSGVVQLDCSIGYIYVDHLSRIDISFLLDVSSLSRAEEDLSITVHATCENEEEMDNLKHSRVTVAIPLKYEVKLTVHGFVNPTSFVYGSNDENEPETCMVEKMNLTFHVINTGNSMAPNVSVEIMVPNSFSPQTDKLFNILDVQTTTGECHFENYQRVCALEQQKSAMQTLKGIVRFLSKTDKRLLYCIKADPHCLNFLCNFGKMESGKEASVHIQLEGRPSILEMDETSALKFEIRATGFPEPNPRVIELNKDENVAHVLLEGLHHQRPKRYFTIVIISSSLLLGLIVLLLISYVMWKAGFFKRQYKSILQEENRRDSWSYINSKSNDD

The nature of test [8]: calorie-restriction mimetic ROS inhibitors, yeast – validation compound set, pilot screen (AID 2706;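 active = superoxide response below 65% of plate, a cut near 3 SD across the whole screen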;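 also: yeast exposed to compound for one week at 30 degrees C before staining; 100% = mean of all compound wells on the same plate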). To be noted: S. cerevisiae aging, superoxide DHE fluorescence; at 10 µM; stronger effect = lower value.
Test [9] deals with Beta-adrenergic receptor kinase 1 (Homo sapiens) (UniProt P25098). Put plainly: GRK2 binders displacing RNA aptamer, biochemical, validation, human GRK2, bead flow cytometry (AID 488806;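 active = aptamer binding inhibition above 30%, about 3 SD of noise from non-fluorescent compounds; inactive = inhibition at or below 30%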). To be noted: bead-bound GRK2, FAM-aptamer displacement, at 10 µM, stronger effect = higher value.
Beta-adrenergic receptor kinase 1 (Homo sapiens), sequence (P25098 whole entry, looked up): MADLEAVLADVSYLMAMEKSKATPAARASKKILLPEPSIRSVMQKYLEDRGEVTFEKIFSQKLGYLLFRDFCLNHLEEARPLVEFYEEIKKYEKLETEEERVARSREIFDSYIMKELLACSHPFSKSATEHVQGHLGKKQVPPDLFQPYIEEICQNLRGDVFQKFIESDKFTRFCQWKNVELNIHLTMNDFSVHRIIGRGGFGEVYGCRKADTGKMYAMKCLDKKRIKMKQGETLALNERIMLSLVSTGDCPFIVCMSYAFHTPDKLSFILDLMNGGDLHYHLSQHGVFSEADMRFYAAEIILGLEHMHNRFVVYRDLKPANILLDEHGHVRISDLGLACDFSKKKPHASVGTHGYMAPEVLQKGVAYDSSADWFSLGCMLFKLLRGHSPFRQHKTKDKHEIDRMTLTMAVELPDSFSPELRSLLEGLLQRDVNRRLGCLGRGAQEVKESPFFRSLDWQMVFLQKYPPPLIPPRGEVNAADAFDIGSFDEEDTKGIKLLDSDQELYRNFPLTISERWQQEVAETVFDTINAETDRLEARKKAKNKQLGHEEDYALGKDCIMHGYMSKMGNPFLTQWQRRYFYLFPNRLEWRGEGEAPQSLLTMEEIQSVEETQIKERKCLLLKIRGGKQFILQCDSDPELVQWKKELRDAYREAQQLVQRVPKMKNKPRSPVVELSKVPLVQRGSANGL
The target in test [10] is Beta-2 adrenergic receptor (Homo sapiens) (UniProt P07550). Put plainly: agonist-induced loss of surface beta2AR – cell-based, FAP fluorogen, flow cytometry, validation set, pilot screen (AID 504459;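 active = percent response above 42, roughly 3 SD of non-fluorescent test compounds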;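 also: agonist-driven loss of surface beta2AR via internalization measured by FAP dye flow cytometry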). The conditions noted are these: Am2.2-beta2AR cells, at 10 µM, stronger effect = higher value.
Beta-2 adrenergic receptor (Homo sapiens), sequence (P07550 whole entry, looked up): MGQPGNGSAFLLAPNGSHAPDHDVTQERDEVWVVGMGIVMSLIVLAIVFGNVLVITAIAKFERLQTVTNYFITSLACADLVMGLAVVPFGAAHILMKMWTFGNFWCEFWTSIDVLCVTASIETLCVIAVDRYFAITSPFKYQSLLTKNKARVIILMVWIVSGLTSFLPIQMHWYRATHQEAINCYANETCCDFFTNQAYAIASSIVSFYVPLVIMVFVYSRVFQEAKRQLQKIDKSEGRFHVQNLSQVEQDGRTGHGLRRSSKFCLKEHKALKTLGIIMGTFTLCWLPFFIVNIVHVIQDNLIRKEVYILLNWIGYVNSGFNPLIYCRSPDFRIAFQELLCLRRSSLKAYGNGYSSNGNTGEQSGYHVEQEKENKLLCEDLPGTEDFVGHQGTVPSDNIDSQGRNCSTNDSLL
For test [11], the target named is AP-2 complex subunit beta (Homo sapiens) (UniProt P63010). Put plainly: beta-arrestin/AP2 interaction blockers – biochemical, validation set, GST-AP2 beads, flow cytometry, pilot screen (AID 504541;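 active = inhibition above 54%, about 3 SD of non-fluorescent compounds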;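 also: AP2 carries R879A mutation and is captured from E. coli lysate; bead-bound FITC arrestin peptide fluorescence measuring arrestin peptide binding to AP2; 0% = DMSO wells and 100% = excess unlabeled arrestin peptide control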). The conditions noted are these: FITC arrestin peptide, at 10 µM, stronger effect = higher value, AP2 beta2 appendage fragment, R879A mutant.
AP-2 complex subunit beta (Homo sapiens), sequence (P63010 whole entry, looked up, the tested form may be a part, one chain of several): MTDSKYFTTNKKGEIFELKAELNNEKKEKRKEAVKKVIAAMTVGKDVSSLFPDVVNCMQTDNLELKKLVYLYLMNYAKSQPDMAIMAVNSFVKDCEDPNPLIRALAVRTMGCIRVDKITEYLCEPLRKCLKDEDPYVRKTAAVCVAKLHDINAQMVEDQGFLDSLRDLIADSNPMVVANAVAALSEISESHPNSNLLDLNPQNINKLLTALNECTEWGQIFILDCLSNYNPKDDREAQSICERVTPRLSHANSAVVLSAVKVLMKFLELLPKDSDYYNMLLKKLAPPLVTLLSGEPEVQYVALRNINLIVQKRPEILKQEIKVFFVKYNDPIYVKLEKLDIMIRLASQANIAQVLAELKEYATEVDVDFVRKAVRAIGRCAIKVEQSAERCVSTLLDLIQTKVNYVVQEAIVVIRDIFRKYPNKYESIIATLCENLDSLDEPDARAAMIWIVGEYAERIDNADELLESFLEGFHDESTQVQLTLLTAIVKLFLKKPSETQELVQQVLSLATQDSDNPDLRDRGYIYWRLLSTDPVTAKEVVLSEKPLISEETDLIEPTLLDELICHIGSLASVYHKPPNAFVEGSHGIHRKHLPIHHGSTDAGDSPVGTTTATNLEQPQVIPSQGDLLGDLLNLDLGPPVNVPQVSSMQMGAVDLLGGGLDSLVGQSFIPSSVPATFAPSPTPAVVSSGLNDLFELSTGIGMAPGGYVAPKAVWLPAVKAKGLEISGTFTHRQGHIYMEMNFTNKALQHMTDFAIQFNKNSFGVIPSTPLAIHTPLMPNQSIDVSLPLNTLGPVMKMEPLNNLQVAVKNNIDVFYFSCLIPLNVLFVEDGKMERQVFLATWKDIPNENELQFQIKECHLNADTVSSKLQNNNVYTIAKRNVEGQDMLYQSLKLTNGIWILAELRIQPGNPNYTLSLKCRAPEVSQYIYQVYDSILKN
Test [12] in a line: cytosolic pH regulators acting via V-ATPase – S. cerevisiae, pHLuorin, HTS validation (AID 504600; in the data active = response above about 15%;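 also: plate controls were DMSO for no effect and reference compound for full effect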). The conditions noted are these: V-ATPase proton transport, at 10 µM, stronger effect = higher value.
For test [13], the system named is anti-desmoglein-3 scFv antibody binding to human DSG3. Put plainly: blockers of pathogenic pemphigus antibody–desmoglein-3 binding – biochemical, validation compound set, bead-based, flow cytometry, pilot screen (AID 588368).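 Also: signal is the median channel fluorescence of bead-bound GFP antibody.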 To be noted: Protein G beads, DSG3-Fc, scFv-GFP binding, at 10 µM, stronger effect = lower value.
The nature of test [14]: Nile Red efflux blockade in pump-expressing yeast – validation compound set, multiplex, phenotypic, pilot screen (AID 588506;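 active = efflux inhibition above 0.42, the validation set average plus 4 SD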;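 also: Nile Red retained in cells so higher fluorescence means more efflux inhibition; 0 = negative control wells and 1 = enniatin B 25 µM full block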). To be noted: S. cerevisiae pump-expressing triplex, Nile Red efflux flow cytometry; at 10 µM; stronger effect = higher value; the pumps come from Candida albicans.
The target of test [15] is ATP-binding cassette sub-family B member 6 (Homo sapiens) (UniProt Q9NP58). Put plainly: blockers of ABCB6-driven porphyrin uptake – K562-ABCB6 cells, flow cytometry, validation set, pilot screen (AID 588550;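 active = inhibition above the screen-wide mean plus 3 SD, about 51%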;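 also: 0% = DMSO wells and 100% = benzethonium chloride 70 µM positive control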). To be noted: K562-ABCB6 porphyrin accumulation, 1 h, at 10 µM, stronger effect = higher value.
ATP-binding cassette sub-family B member 6 (Homo sapiens), sequence (Q9NP58 whole entry, looked up): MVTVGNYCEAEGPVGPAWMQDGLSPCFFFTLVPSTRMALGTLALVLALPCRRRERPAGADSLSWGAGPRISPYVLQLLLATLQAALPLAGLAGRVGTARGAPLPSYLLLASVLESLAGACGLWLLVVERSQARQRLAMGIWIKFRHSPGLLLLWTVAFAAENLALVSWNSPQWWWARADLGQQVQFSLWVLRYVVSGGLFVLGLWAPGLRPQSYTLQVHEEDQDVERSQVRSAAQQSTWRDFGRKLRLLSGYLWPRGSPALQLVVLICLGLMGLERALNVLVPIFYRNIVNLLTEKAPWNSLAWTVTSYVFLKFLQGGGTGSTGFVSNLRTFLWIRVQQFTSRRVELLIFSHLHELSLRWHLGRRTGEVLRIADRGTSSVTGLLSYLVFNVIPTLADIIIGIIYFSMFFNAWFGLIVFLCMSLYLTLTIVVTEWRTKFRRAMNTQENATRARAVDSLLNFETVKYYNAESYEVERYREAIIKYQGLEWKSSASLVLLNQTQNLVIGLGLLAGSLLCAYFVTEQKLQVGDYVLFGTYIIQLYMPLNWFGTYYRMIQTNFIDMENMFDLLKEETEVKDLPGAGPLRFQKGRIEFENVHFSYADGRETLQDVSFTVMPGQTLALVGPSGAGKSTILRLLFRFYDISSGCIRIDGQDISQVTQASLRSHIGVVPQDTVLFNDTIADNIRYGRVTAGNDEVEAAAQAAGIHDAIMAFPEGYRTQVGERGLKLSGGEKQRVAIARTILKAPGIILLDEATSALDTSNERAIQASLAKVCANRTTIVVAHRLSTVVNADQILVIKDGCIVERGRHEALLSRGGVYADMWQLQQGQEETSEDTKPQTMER
A short description of test [16]: AML differentiation inducers, ER-HoxA9 marrow cells – cell-based, GFP/MAC1 double positive, flow cytometry, validation set, primary screen (AID 588685;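 active = differentiation response of at least 50%, scaled between solvent and reference control, from cells with both markers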;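 also: compound exposure lasts four days before antibody staining and flow analysis; 0% = DMSO wells and 100% = 5 µM fulvestrant positive control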). The conditions noted are these: stronger effect = higher value, normalized: vehicle 0, fulvestrant 100.

For `C#C[C@]1(O)CC[C@H]2[C@@H]3CCc4cc(OC)ccc4[C@H]3CC[C@@]21C`, in test [1], the percent of DMSO control GFP was 103% (inactive). Moreover, the GFP response vs DMSO in [2] was 104% (inactive); in [4], 126% (inactive). The percent response of DMSO control in test [3] is 102% (inactive). For the same molecule, the GFP response, % of DMSO in [5] was 115% (inactive). The same molecule gave a double positive events in [6] of 63.7%. Moreover, the vesicle binding response in [6] is 229% (inactive). The inhibition (in general, the drop in the measured response relative to a control, in per cent) is 3.14% (inactive) in test [7], 31.4% (inactive) in test [11] and 5% (inactive) in test [15]. The superoxide response (% of plate) in [8] is 115% (inactive). Besides, the aptamer binding inhibition in [9] was -1% (inactive). Also, the response in test [10] was -13.2% (inactive); in [12], 0.87% (inactive). Also, in test [13], the binding (% of control) is 108% (inactive). The efflux inhibition (fraction of control) in test [14] is -0.04 (inactive). In addition, the differentiation response in [16] is -2.03% (inactive).
`COc1ccc2c(C=O)cn(C)c2c1`: the percent of DMSO control GFP in [1] was 89.8% (inactive). In addition, the GFP response vs DMSO was 137% (inactive) in test [2] and 82% (inactive) in test [4]. For the same molecule, in test [3], the percent response of DMSO control was 103% (inactive). The GFP response, % of DMSO in [5] is 85% (inactive). The double positive events in test [6] came out at 66.8%. The vesicle binding response in [6] was 151% (inactive). Moreover, the inhibition was 6.46% (inactive) in test [7], 9.51% (inactive) in [11] and 11% (inactive) in test [15]. Moreover, the superoxide response (% of plate) in [8] is 87.5% (inactive). Besides, in test [9], the aptamer binding inhibition was 7% (inactive). For the same molecule, the response in [10] was -0.49% (inactive); in test [12] it was -4.19% (inactive). For the same molecule, in [13], the binding (% of control) is 105% (inactive). Also, the efflux inhibition (fraction of control) in [14] was 0.27 (inactive). In addition, the differentiation response in test [16] was 4.91% (inactive).
Regarding `NS(=O)(=O)c1cc2c(cc1Cl)NCNS2(=O)=O`, the percent of DMSO control GFP in test [1] was 99.7% (inactive). For the same molecule, the figures for the GFP response vs DMSO in test [2] and in [4] were 102% (inactive) and 132% (inactive), respectively. Further, the percent response of DMSO control in test [3] was 95.7% (inactive). In [5], the GFP response, % of DMSO is 123% (inactive). In [6], the double positive events worked out at 62.4%. For the same molecule, in test [6], the vesicle binding response is 245% (inactive). Besides, the results for the inhibition in test [7], in test [11] and in test [15] were -4.52% (inactive), -24.8% (inactive) and 2% (inactive), respectively. For the same molecule, the superoxide response (% of plate) in test [8] was 89.4% (inactive). Moreover, the aptamer binding inhibition in test [9] is -2% (inactive). For the same molecule, the response in test [10] is -19.4% (inactive); in test [12] it was 0.56% (inactive). The binding (% of control) in [13] is 105% (inactive). Further, the efflux inhibition (fraction of control) in test [14] is 0 (inactive). The differentiation response in test [16] was -11.9% (inactive).
In the case of `CCCCCCCC(=O)OCC(O)CO` (stereo not drawn), in [1], the percent of DMSO control GFP was 108% (inactive). Also, the GFP response vs DMSO was 103% (inactive) in test [2] and 92.7% (inactive) in test [4]. Also, the percent response of DMSO control in [3] is 97.8% (inactive). In test [5], the GFP response, % of DMSO was 90.3% (inactive). Also, the double positive events in [6] was determined as 60.6%. The vesicle binding response in test [6] is 45.8% (inactive). Further, the inhibition in test [7] was 0.58% (inactive); in test [11] it was -8.36% (inactive); in test [15] it was 5% (inactive). Also, the superoxide response (% of plate) in test [8] was 110% (inactive). Besides, the aptamer binding inhibition in test [9] was 3% (inactive). Also, the response in [10] is -8.74% (inactive); in [12] it was 4.53% (inactive). Also, in [13], the binding (% of control) was 98.7% (inactive). Besides, in test [14], the efflux inhibition (fraction of control) is 0.02 (inactive). The differentiation response in test [16] was 2.2% (inactive).
